Screening data deposited in PubChem BioAssay by National Center for Advancing Translational Sciences (NCATS).
HT1080-NT tox: kills 2HG-producing HT-1080-NT fibrosarcoma cells; HT-1080-NT fibrosarcoma viability, CellTiter-Glo ATP luminescence, 48 h; Potency, µM (top dose mostly 46.1 µM), for the others: at the highest dose activity, negative = less viability, actives largely listed as cytotoxic; hit rate 1.6% among 360,000;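 note: NT is the 2HG producing partner of a matched IDH1 knockdown line; potency is the fitted concentration of half-maximal effect; 0% = DMSO-treated cells and -100% = media-only wells without cells; nearly all actives have a fitted effect of over 55% in size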
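HT-1080-NT fibrosarcoma cells (2HG-overproducing), 750 cells/well in RPMI with 5% FBS, dosed after 2 h and incubated 48 h at 37C. CellTiter-Glo luminescence normalized to DMSO and no-cell wells; concentration-response curves fitted and classed.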
KB-V1 MDR tox: KB-V1 MDR subline cytotoxicity | KB-V1 MDR cells viability, CellTiter-Glo, 72 h | hit rate 3.4% among 400,000 | Potency, µM (titrated, usually from 46.1 µM), hits mostly cytotoxic; note: potency is the fitted concentration of half-maximal effect; nearly all actives have a fitted effect of over 60% in size
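Cytotoxicity toward P-gp-expressing KB-V1 cells was determined as loss of CellTiter-Glo luminescence after 72 h at 37 degrees C. Compounds were tested in quantitative HTS format across a concentration range, with curves fitted to normalized data.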
IL1B secr inh: inflammasome signaling inhibition, IL-1 beta readout; THP-1 LPS/ATP IL-1B secretion, AlphaLISA, 16 h; stronger effect = lower value; activity change, % at 57.5 µM; hit rate 4.7% among 360,000; in the data active = activity change below about -50%; inconclusive = mostly about -30% to -49%
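THP-1 cells pretreated 1 hr with compounds (up to 57.5 uM final), then stimulated with LPS (250 ng/mL final) plus ATP (1.25 mM final); secreted IL-1B measured by AlphaLISA after 16 hr, decreased signal indicating inhibition.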
HT1080 IDH1KD tx: kills HT-1080 cells with IDH1 knockdown. HT-1080 IDH1 knockdown viability, ATP luminescence, 48 h. AID 686971. Potency, µM (series often up to 46.1 µM), for the others: top-dose activity, negative = toxicity, most hits filed as cytotoxic. hit rate 2% among 360,000;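 note: potency is the fitted concentration of half-maximal effect; 0% = DMSO wells and -100% = cell-free medium wells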
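Luminescent ATP read-out (CellTiter-Glo, 10 min at room temperature) after 48 h compound exposure at 37 °C gave viability of IDH1-knockdown HT-1080 cells. Activity was normalised to DMSO and cell-free wells, then fitted as concentration-response curves.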
KB-3-1 tox: kills parental KB-3-1 adenocarcinoma cells | KB-3-1 viability, CellTiter-Glo ATP luminescence, 72 h | Potency, µM (doses to about 46.1 µM), usual class: cytotoxic | hit rate 1.4% among 400,000 | AID 1347075; note: potency is the fitted concentration of half-maximal effect; nearly all actives have a fitted effect of over 60% in size
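Screening of KB-3-1 cells (DMEM, 10% FBS, phenol-red free) ran from lowest to highest compound concentration; after 72 h at 37 °C viability was read luminescently and curves fitted.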
The depositor's hits bear a star; i = inactive; ? = inconclusive; . = no result given. In the library only some 8.8% were active in any assay of this set; here they are far more common. Unless noted, calls come from the whole dose curve; as a rule, active = well fitted curve in the direction sought with a large enough effect; inconclusive = small, poorly fitted or top-dose-only effect, or another doubt; inactive = no such curve, though single readings can be large; an effect the other way counts as inactive or inconclusive. Unless noted, % is set by controls: 0 for no effect and ±100 for the full control effect.

SMILES	HT1080-NT tox	KB-V1 MDR tox	IL1B secr inh	HT1080 IDH1KD tx	KB-3-1 tox
COc1ccc(CCNCC(=O)Nc2c(C)cc(C)cc2C)cc1OC	-2%	i	-19	-4%	i
CCN(CC)c1ccc(/C=N/NC(=O)CCC(=O)NCc2ccccc2)c(O)c1	-28%	i	48	?	?
Cc1ccc(CSC2=Nc3ccccc3C3=NC(CCC(=O)N4CCN(c5ccccc5)CC4)C(=O)N23)cc1 (configuration not stated)	.	i	.	.	i
C=CCn1c(SCC(=O)NCc2ccco2)nnc1-c1ccc2ccccc2n1	-5%	7.3µM*	0	-11%	i
CCn1c(CN2CCOCC2)nc2cc(NC(=O)c3ccc([N+](=O)[O-])cc3)ccc21	.	?	.	.	16µM*
Cc1ccc(NC(=O)Cc2csc(-c3ccccc3)n2)cc1F	-24%	i	-80*	?	i
CSc1nc2nccc(-c3ccc(Cl)cc3)n2n1	-6%	i	-16	-4%	i
O=C(CCl)Nc1cn(-c2ccccc2)nc1-c1ccc(F)cc1	8.2µM*	?	-107*	4.6µM*	?
Cn1c(-c2ccccc2)c(CCO)c2ccccc21	-3%	i	10	-5%	?
COc1ccccc1NC(=O)Cc1csc(NC(=S)Nc2ccccc2)n1	3.5µM*	9.2µM*	-9	3.2µM*	?
Cc1ccc(/C=N/NC(=O)c2c(-c3ccccc3)noc2C)o1	15%	i	31	?	i
Cc1ccc(C(=O)N/C(=C\c2ccc(-c3ccccc3[N+](=O)[O-])o2)C(=O)NCCCN2CCOCC2)cc1	?	i	58	?	i
COCCNC(=O)c1ccc(-c2nc(CS(=O)(=O)c3ccccc3)c(C)o2)cc1	.	i	.	.	i
NC(=O)C1=CC2C3C=CC2(O)C(=O)OC3O1 (configuration not stated)	?	?	-96*	21µM*	?
OC(c1ccc(F)c(F)c1)c1ncc(-c2cccc(F)c2)[nH]1 (configuration not stated)	-5%	i	0	-3%	i
CC(C)(C)c1ccc(OCCCCCCN2CCNCC2)cc1	?	?	-80*	23µM*	?
O=C(NCCSSCCNC(=O)c1ccccc1)c1ccccc1	-15%	?	-68*	-27%	?
Cc1cc(NC(=O)CSc2nc3ccccc3n2CCC#N)no1	-2%	i	-56*	6%	i
O=C(c1ccccc1)c1ccc(C(=O)N2CCN(c3ccccc3O)CC2)cc1	0%	i	?	1%	i
O=c1[nH]c(=O)n(Cc2ccco2)c2c1C(C(F)(F)F)(C(F)(F)F)N=C(c1ccc(F)cc1)N2	?	?	-68*	?	?
CO/N=C/c1ccc(Oc2ccc(C)cc2)c([N+](=O)[O-])c1	0%	i	-19	-4%	i
CC1(C)Cc2c(c(N3CCOCC3)nc3sc4c(NCCN)ncnc4c23)CO1	?	?	0	?	i
CCOc1ccccc1N(CC(=O)N/N=C(\C)c1cccc(Br)c1)S(C)(=O)=O	-10%	i	-4	-5%	i
COCCNC(=O)c1cn(C)c2ccc(S(=O)(=O)N3CCCCC3)cc2c1=O	-7%	i	6	?	23µM*
CCn1nc(C)c2c(-c3ccccc3)cc(=O)n(C(C)C(=O)NCCc3ccc(Cl)cc3)c21 (configuration not stated)	.	i	.	.	i
SMILES	HT1080-NT tox	KB-V1 MDR tox	IL1B secr inh	HT1080 IDH1KD tx	KB-3-1 tox
CC(NC(=O)CCc1ccccc1)c1cc2c(cc1Cl)OCCO2 (configuration not stated)	-6%	21µM*	-2	0%	?
CCCc1c(-c2ccc(F)cc2)ncn1CCc1ccccc1OC	?	?	-6	?	?
Cc1ccc(COC(=O)CN2C(=O)NC3(CCCCC3C)C2=O)cc1 (configuration not stated)	-5%	i	-5	-7%	i
COc1ccc(OC)c(Nc2nc(NCc3ccco3)c3ccccc3n2)c1	21µM*	?	-97*	?	i
Cc1cccc(C)c1-n1c(SCC(=O)N2CC(=O)Nc3ccccc32)nc2ccccc2c1=O	-11%	18µM*	-11	-15%	?
NC(=S)NN=C1c2ccccc2-c2ccccc21	-8%	i	-15	-7%	i
COc1ccc2[nH]cc(CCNC(=O)Nc3cc(C)cc(C)c3)c2c1	.	i	.	.	i
CCOC(=O)c1c(NC(=O)c2nn(CC)cc2Br)c(C#N)nn1-c1ccccc1	1%	16µM*	13	-8%	i
CN(C)S(=O)(=O)N1CCCC(C(=O)c2ccc(C(F)(F)F)cc2)C1 (configuration not stated)	-7%	23µM*	-8	-6%	i
CC(=O)NCCNc1nc(NC(C)C)nc2ccsc12	?	i	89	17%	i
CCN(CC)c1nc(OCCNC(=O)Nc2ccccc2)nc(N(CC)CC)n1	21µM*	?	-63*	18µM*	?
Cc1ccc2cc(CN(Cc3ccco3)Cc3nnnn3Cc3ccco3)c(=O)[nH]c2c1	.	?	.	.	i
Cc1cc([N+](=O)[O-])nn1Cc1ccc(C(=O)N/N=C/c2ccc(F)cc2)cc1	-4%	i	.	-7%	i
O=C(NCc1cccs1)C1CC(c2ccccc2O)=NO1 (configuration not stated)	-15%	?	19	-2%	16µM*
Cc1cccc(C(=O)N2CCC(c3nc(-c4ccc(S(=O)(=O)N5CCOCC5)cc4)no3)CC2)c1	6%	i	-53*	-1%	i
CCCCNC(=O)CCn1c(=O)c2ccccc2n(Cc2ccc(Cl)cc2)c1=O	-2%	15µM*	34	-1%	i
CCc1ccc(Oc2ncnc(N)c2[N+](=O)[O-])cc1	5%	i	-86*	-2%	i
COc1ccc(OCC(=O)N(C)CC2COc3ccccc3O2)cc1 (configuration not stated)	-11%	i	-5	-9%	?
Cc1c(CCC(=O)O)c(=O)n2c([nH]c3ccccc32)c1C#N	8%	i	22	0%	i
Cc1cccc(Nc2nc(N3CCCCC3)nc(N3CCCCC3)n2)c1	-19%	i	-3	0%	i
